Screening data (PubChem)
ABHD5 PLIN5 PPI: ABHD5-PLIN5 interaction inhibitors, primary screen, cell lysate, split luciferase complementation, luminescence. Perilipin-5 (Homo sapiens) + 1-acylglycerol-3-phosphate O-acyltransferase ABHD5 (Homo …. Split G. princeps luciferase complementation, 4 h. 360,000 compounds, 0.78% hits. inhibition, % at 4 µM;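 active = inhibition above the mean inhibition across every tested compound plus 3 SD, cut at about 22% in these data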;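 also: 0% = DMSO only wells and the 100% control is not disclosed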
HIF-2a block: HIF-2a reporter inhibitors, primary screen, luminescence, 786-0 RCC cells. 786-0 RCC cells HIF-2a reporter, luciferase luminescence, overnight. inhibition, % at 18.8 µM. 360,000 compounds, 0.72% hits. AID 624352, 2012;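 active = inhibition of the luminescence signal of 40% or more relative to plate controls, in a single-dose primary screen at 18.75 µM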
CF NFkB inh: inhibitors of PAF-induced NF-kB signaling, primary screen, cell-based, GFP fluorescence, uHTS; inhibition, % at 5 µM; KKLEB NF-kB-GFP reporter, GFP fluorescence overnight; 360,000 compounds, 0.86% hits;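 active = at least 50% inhibition at 5 µM, scaled per plate between neutral and stimulator controls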;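 also: PAF is a Pseudomonas aeruginosa culture filtrate used as stimulus; plate controls were PAF-stimulated DMSO wells for no effect and unstimulated DMSO wells for full effect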
Peg3 prom inh: Peg3 promoter-driven luciferase inhibitors, primary screen, cell-based, HeLa, luciferase luminescence; HeLa PEG-Prom luciferase reporter, overnight; inhibition, % at 20 µM; 360,000 compounds, 1.7% hits;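 active = inhibition of at least 50% at 20 µM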
Mdm2 MdmX PPI: inhibitors of human Mdm2-MdmX association, primary screen, cell-based, luminescence, split luciferase, SaOS-2, uHTS; AID 485346, 2010; SaOS-2 split-luciferase Mdm2/MdmX complementation; 330,000 compounds, 3% hits; inhibition, % at 8 µM; Protein Mdm4 (Homo sapiens) + E3 ubiquitin-protein ligase Mdm2 (Homo sapiens), …;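 active = inhibition of at least 50% at 8 µM in the primary screen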
Target sequence (O15151 whole entry, looked up): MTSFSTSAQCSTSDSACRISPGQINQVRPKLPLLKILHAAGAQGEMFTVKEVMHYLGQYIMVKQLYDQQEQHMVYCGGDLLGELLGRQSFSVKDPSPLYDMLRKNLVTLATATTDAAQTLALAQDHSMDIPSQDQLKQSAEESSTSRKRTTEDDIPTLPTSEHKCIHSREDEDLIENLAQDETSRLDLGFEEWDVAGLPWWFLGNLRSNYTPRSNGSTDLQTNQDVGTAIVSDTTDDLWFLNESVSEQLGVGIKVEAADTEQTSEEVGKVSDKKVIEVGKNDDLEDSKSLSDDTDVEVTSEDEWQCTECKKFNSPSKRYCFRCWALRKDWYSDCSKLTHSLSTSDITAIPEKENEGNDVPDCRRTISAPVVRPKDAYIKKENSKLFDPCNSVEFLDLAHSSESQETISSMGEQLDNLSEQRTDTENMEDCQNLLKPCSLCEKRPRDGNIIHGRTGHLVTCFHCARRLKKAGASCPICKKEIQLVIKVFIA
Target sequence (Q00987 whole entry, looked up): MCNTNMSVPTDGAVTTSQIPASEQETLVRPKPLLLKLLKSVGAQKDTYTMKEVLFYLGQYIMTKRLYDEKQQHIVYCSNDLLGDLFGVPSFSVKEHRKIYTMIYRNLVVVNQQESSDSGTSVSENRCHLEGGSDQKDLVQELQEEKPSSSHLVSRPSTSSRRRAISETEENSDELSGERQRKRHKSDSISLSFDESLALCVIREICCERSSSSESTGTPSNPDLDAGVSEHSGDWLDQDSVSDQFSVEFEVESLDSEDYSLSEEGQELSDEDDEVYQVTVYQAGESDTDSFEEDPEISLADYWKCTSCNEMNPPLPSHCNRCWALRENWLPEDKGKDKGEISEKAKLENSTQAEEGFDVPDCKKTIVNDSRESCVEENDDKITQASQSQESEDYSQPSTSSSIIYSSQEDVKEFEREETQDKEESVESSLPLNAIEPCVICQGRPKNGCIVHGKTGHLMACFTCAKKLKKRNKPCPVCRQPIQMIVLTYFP
KKLEB tox: cytotoxicity in KKLEB CF airway cells, primary screen, cytotoxicity control for CF NF-kB inhibitor project, cell-based, uHTS, fluorescence assay plates; 360,000 compounds, 0.36% hits; KKLEB CF airway cells viability, ATPlite luminescence, overnight; stronger effect = lower value; cells stimulated with P. aeruginosa culture filtrate; activity change (cytotoxicity), % at 5 µM;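 active = corrected activity change at or below -50% at 5 µM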
CF NFkB inh conf: inhibitors of PAF-induced NF-kB signaling, retest, confirmation, cell-based, GFP fluorescence, single concentration; shares compounds with CF NFkB inh; KKLEB CF airway cells, overnight; inhibition, % at 5 µM; 1,300 compounds, 64% hits; in the data active = inhibition above about 40%;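 also: stimulus PAF is a Pseudomonas aeruginosa filtrate and not platelet activating factor; plate controls were DMSO wells with stimulus for no effect and unstimulated DMSO wells for full effect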
Starred values were filed as active, the others as inactive. Hits are enriched below; roughly 4.6% of the tested compounds scored in any of these assays.

For CC(C)n1c(=O)c2ccccc2n1CC(=O)N1CCOCC1 the results were ABHD5 PLIN5 PPI -3 and HIF-2a block 4.
CCOc1cc2c(cc1O)C(=NO)CC1C2CCC2(C)C(O)CCC12 (stereo not drawn) was read as ABHD5 PLIN5 PPI 4, HIF-2a block 31, CF NFkB inh 52*, Peg3 prom inh 1, KKLEB tox -28 and CF NFkB inh conf 75*.
CC(C)c1ccc(/C=C2\SC(=O)N(CC(=O)NCCCn3ccnc3)C2=O)cc1 was read as ABHD5 PLIN5 PPI 5, HIF-2a block -178, CF NFkB inh -4, Peg3 prom inh -278, Mdm2 MdmX PPI 6 and KKLEB tox -28.
O=C(NCc1ccc2c(c1)OCO2)c1ccccc1Cl was read as ABHD5 PLIN5 PPI 3, HIF-2a block -40, CF NFkB inh 2, Peg3 prom inh -5, Mdm2 MdmX PPI -19 and KKLEB tox 0.
CC(=O)OCC(=O)[C@@]12OC(C)(C)O[C@@H]1CC1C3C[C@H](F)C4=CC(=O)C=CC4(C)[C@@]3(F)C(O)CC12C (stereo partly drawn) was read as ABHD5 PLIN5 PPI -5, HIF-2a block 26, CF NFkB inh 73*, Peg3 prom inh 4, Mdm2 MdmX PPI -5, KKLEB tox 2 and CF NFkB inh conf 37.
`CC12CCC(=O)C=C1CCC1C2C(O)CC2(C)C1CCC2(O)C(=O)COC(=O)CCC1CCCC1` (stereo not drawn) gave ABHD5 PLIN5 PPI 2, HIF-2a block 32, CF NFkB inh 53*, Peg3 prom inh -9, KKLEB tox 10 and CF NFkB inh conf 9.
`Cc1ccc(C(=O)Nc2cccc(C(F)(F)F)c2)cc1NC(=O)c1cnnc2ccccc12` gave ABHD5 PLIN5 PPI -3, HIF-2a block 2, CF NFkB inh 53*, Peg3 prom inh 17, Mdm2 MdmX PPI 8, KKLEB tox -25 and CF NFkB inh conf 52*.
For COc1ccc(NC(=O)CSc2nc(N)c(C#N)cc2C#N)cc1 the results were ABHD5 PLIN5 PPI -1, HIF-2a block -8, CF NFkB inh 5, Peg3 prom inh -16, Mdm2 MdmX PPI -4 and KKLEB tox -2.
`CCN1CCN(Cc2ccc(NC(=O)c3ccc(C)c(NC(=O)c4csc(-c5ccncc5)n4)c3)cc2C(F)(F)F)CC1` gave ABHD5 PLIN5 PPI 12, HIF-2a block 22, CF NFkB inh 71*, Peg3 prom inh -9, Mdm2 MdmX PPI 46, KKLEB tox -8 and CF NFkB inh conf 46*.
`CCOC1=C2[C@@H](CN(S(=O)(=O)c3ccc(C)cc3)[C@H]2c2ccccc2)[C@H]2C(=O)N(Cc3ccccc3)C(=O)[C@H]2C1` gave ABHD5 PLIN5 PPI -6, HIF-2a block 19, CF NFkB inh -18, Peg3 prom inh 9 and KKLEB tox 14.
Screening CCOC(=O)NC1CCc2cc(OC)c(OC)c(OC)c2-c2ccc(SC)c(=O)cc21 (stereo not drawn) returned ABHD5 PLIN5 PPI 9, HIF-2a block 20, CF NFkB inh 46, Peg3 prom inh -29 and KKLEB tox -3.
For CCCC1O[C@@H]2C[C@H]3[C@@H]4CCC5=CC(=O)C=C[C@]5(C)[C@H]4[C@@H](O)C[C@]3(C)[C@]2(C(=O)CO)O1 (stereo partly drawn) the results were ABHD5 PLIN5 PPI 4, HIF-2a block 28, CF NFkB inh 90*, Peg3 prom inh 4, Mdm2 MdmX PPI 2, KKLEB tox 22 and CF NFkB inh conf 23.
`C=C1C(=O)[C@]23C[C@H]1CC[C@H]2[C@]1(C)[C@@H](OC(C)=O)CC[C@@](C)(C(=O)O)[C@H]1C[C@@H]3OC(C)=O` gave ABHD5 PLIN5 PPI 14, HIF-2a block -26, CF NFkB inh 62*, Peg3 prom inh 33, KKLEB tox 1 and CF NFkB inh conf 17.
Screening COc1ccc2oc(C(=O)OCC(=O)NC3CCS(=O)(=O)C3)c(C)c2c1 (stereo not drawn) returned ABHD5 PLIN5 PPI 9, HIF-2a block 4, CF NFkB inh -38, Peg3 prom inh 3 and KKLEB tox -4.
For O=C(Cc1ccc(Cl)cc1)Nc1cccnc1Cl the results were ABHD5 PLIN5 PPI -12, HIF-2a block -17, CF NFkB inh -12, Peg3 prom inh 4 and KKLEB tox 2.
`Clc1ccccc1C1=Nn2c(nnc2-c2ccncc2)SC1` gave ABHD5 PLIN5 PPI 5, HIF-2a block 2, CF NFkB inh 78*, Peg3 prom inh 2, KKLEB tox -11 and CF NFkB inh conf 94*.
Screening COCc1cc(=O)[nH]c(SCCS(=O)(=O)c2ccc(Cl)cc2Cl)n1 returned ABHD5 PLIN5 PPI 8, HIF-2a block 12, CF NFkB inh 100*, Peg3 prom inh 46, Mdm2 MdmX PPI 42, KKLEB tox -43 and CF NFkB inh conf -15.
For O=C(Nc1nnc(-c2ccncc2)s1)Nc1ccccc1F the results were ABHD5 PLIN5 PPI 0, HIF-2a block -161, CF NFkB inh 25, Peg3 prom inh -140, Mdm2 MdmX PPI -19 and KKLEB tox 8.
`CC(C)(CNC(=O)CO/N=C1/C=C2CCC3C(C(O)C[C@@]4(C)C3CC[C@]4(O)C(=O)CO)[C@@]2(C)CC1)C(O)C(=O)O` (stereo partly drawn) gave ABHD5 PLIN5 PPI 3, HIF-2a block 6, CF NFkB inh 70*, Peg3 prom inh -15, Mdm2 MdmX PPI -36, KKLEB tox 26 and CF NFkB inh conf 15.
Screening c1ccc2c(-c3ccc4nncn4c3)cncc2c1 returned ABHD5 PLIN5 PPI 5, HIF-2a block 5, CF NFkB inh 73*, Peg3 prom inh 6, KKLEB tox 3 and CF NFkB inh conf 89*.
`CCN(CC(=O)Nc1ccc(OC)cc1)C(=O)c1ccc2c(c1)NC(=O)CS2` gave ABHD5 PLIN5 PPI -8, HIF-2a block -11, CF NFkB inh -11, Peg3 prom inh 3, Mdm2 MdmX PPI 25 and KKLEB tox 8.
`COc1ccc(-c2nc3ccc(C)cn3c2CC(C)(C)C)cc1OC` gave ABHD5 PLIN5 PPI -1, HIF-2a block -22, CF NFkB inh 12, Peg3 prom inh -6 and KKLEB tox -18.
